hcDAF-12 act: H. contortus DAF-12 nuclear receptor activators, primary screen, cell-based, luminescence, HEK293, lit1-tk-luc reporter; activation, % at 6.8 µM; 370,000 tested, 1.4% active; HEK293 hcDAF-12 lit1-tk-luc reporter; 0% DMSO, 100% Δ7-dafachronic acid; AID 652067, 2013;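 active means activation above the mean of all tested compounds plus 3 SD, cut at about 5.5% in these data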;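 further: 100% = response to 3 µM Δ7-dafachronic acid high control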
DAX1 inh-1: DAX1 (NR0B1) inhibitors, primary screen, cell-based, HEK293, Gal4-DAX1, luciferase luminescence. Nuclear receptor subfamily 0 group B member 1 (Homo sapiens), P51843. HEK293 Gal4-DAX1 luciferase reporter. inhibition, % at 6.75 µM. 340,000 tested, 0.99% active;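 active means inhibition above the mean over all tested compounds plus 3 SD, cut at about 4.2% in these data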;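 further: 0% = DAX1-transfected cells with DMSO and 100% = empty-vector control cells with DMSO; inhibition shows as a rise in luminescence from relieved DAX1 repression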
Target sequence (P51843 207-470 limits assumed): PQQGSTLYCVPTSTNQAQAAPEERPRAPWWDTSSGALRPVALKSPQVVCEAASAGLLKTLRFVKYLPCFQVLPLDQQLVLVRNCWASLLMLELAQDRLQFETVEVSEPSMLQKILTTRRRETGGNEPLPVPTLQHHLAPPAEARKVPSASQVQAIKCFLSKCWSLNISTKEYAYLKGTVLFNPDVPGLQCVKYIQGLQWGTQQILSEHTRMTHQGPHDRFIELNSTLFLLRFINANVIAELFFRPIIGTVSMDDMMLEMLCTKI
hgDAF-12 ag: H. glycines DAF-12 receptor agonists, primary screen, cell-based, luminescence, HEK293, GAL4 fusion, UAS-luciferase | Nuclear hormone receptor DAF-12 (Heterodera glycines), GAL4 fusion | HEK293 GAL4-hgDAF12 UAS-luciferase reporter, agonist luminescence; normalized to butyrate control | activation, % at 6.8 µM | 370,000 tested, 1.8% active;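 active means activation above a cutoff set at the mean of all screened compounds plus 3 SD, cut at about 10% in these data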;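 further: 0% = DMSO wells and 100% = sodium butyrate wells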
AHR activator: AHR activators, primary screen, cell-based, luminescence, luciferase reporter, human | Aryl hydrocarbon receptor (Homo sapiens), P35869 | AID 2796, 2010 | activation, % at 5 µM | 320,000 tested, 2.5% active | AHR-responsive luciferase reporter cells; in the data active means activation above about 47%;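 further: 0% = vehicle wells and 100% = reference agonist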
DAX1 inh-2: DAX1 (NR0B1) inhibitors on StAR promoter, primary screen, cell-based, luminescence, SF-1 (NR5A1), full-length DAX-1; AID 652010, 2013; 370,000 tested, 1.1% active; inhibition, % at 6.8 µM; HEK293T StAR-luciferase reporter, SF-1/DAX-1 repression relief;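 active means inhibition above the mean over all tested compounds plus 3 SD, cut at about 3.6% in these data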;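 further: 0% = DAX-1 cells with DMSO and 100% = cells lacking DAX-1 with DMSO; higher inhibition means more luminescence from relief of DAX-1 repression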
ssDAF12 agonist: S. stercoralis DAF-12 nuclear receptor activators, primary screen, cell-based, luminescence, HEK293, GRIP1 co-expression, lit1-tk-luc; activation, % at 6.8 µM; HEK293 ssDAF-12/GRIP1 lit1-tk-luc reporter; % of 3 µM dafachronic acid response; AID 652126, 2013; 370,000 tested, 1% active; Nuclear hormone receptor DAF-12 (Strongyloides stercoralis);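 active means activation above the mean over all tested compounds plus 3 SD, cut at about 0.9% in these data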;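 further: 0% = DMSO-only wells and 100% = 3 µM delta7-dafachronic acid wells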
The depositor's hits bear a star; . = not tested or not shown. Most compounds without a hit are left out; they make up all but 5.7% or so of the library.

SMILES	hcDAF-12 act	DAX1 inh-1	hgDAF-12 ag	AHR activator	DAX1 inh-2	ssDAF12 agonist
O=C(CCc1c[nH]c2ccccc12)N/N=C/c1ccc2c(c1)OCO2	-2	0	2	53*	-1	-2
Clc1ccc(-c2csc(N/N=C/c3ccco3)n2)cc1	2	6.2*	4	8	0	-1
Cc1ccc2c(c1)c1c3n2CCN(CCC#N)C3CCC1 (configuration not stated)	1	4.5*	-1	.	0	0
CCOC(=O)/C(C#N)=C/Nc1cc(OC)ccc1OC	-2	0	2	10	-1	-1
COc1ccc(/C=c2\sc3nc(-c4ccccc4OC)nn3c2=O)c(OC)c1	4	0	2	42	0	0.9*
CCN(CCN(C)C)C(=O)Cn1ncc2c1-c1cc(C)ccc1OC2	-1	5.6*	2	0	0	-1
CC(C)C(C(=O)OCC(=O)c1ccccc1)N1C(=O)C2C3C=CC(C3)C2C1=O (configuration not stated)	-1	0	-4	2	0	-1
COc1ccc(OC)c(S(=O)(=O)NCc2cc(-c3ccccc3)no2)c1	2	1	-1	51*	0	0
O=c1c(-c2ccco2)[n+]([O-])c2ccccc2n1OCc1c(F)cccc1F	5	0	1	49*	0	0
O=C(COc1ncnc2ccccc12)c1ccc2c(c1)OCCO2	5	2	11*	1	2	0
COC(=O)[C@]12C[C@H](CC(=O)NCCC(C)C)C(=O)N(Cc3ccco3)C1=C[C@H](C1CCCC1)O[C@@H]2C	-2	.	0	.	0	-1
O=C(Nc1nc2ccccc2s1)c1cc(-c2ccco2)nc2ccccc12	0	0	2	56*	0	-1
CCC(=O)c1ccc(OCC(=O)NC2(C#N)CCCCC2)cc1	0	0	-4	5	1	-2
CCC(c1nnc(SCC(=O)Nc2ccc(NC(C)=O)cc2)n1Cc1ccccc1)N(C)C (configuration not stated)	1	1	2	-2	-1	-1
Cc1ccc(OCCCCn2ccnc2)c([N+](=O)[O-])c1	0	0	0	61*	0	-1
CC(C(=O)NCc1ccccc1)N1CCN(c2ccc(F)cc2)CC1 (configuration not stated)	0	0	0	1	0	-1
COc1cc(NC(=O)CCc2c(C)noc2C)c(C(=O)O)cc1OC	-1	1	-2	.	0	0
O=C(Nc1cccnc1)c1ccc(Cl)c(Cl)c1	1	-1	2	20	0	-1
CN(Cc1ccc(Br)cc1)C(=O)CCN1C(=O)c2cccc([N+](=O)[O-])c2C1=O	0	0	0	1	0	-2
O=C(C[n+]1ccc(C(=O)N/N=C/c2ccc(O)cc2)cc1)c1ccccc1	-2	0	-1	8	0	-1
Cc1sc2ncnc(SCC(=O)NNC(=O)c3ccco3)c2c1C	-2	0	-1	-2	0	-1
CCCNC(=O)/C=C/C(=O)O	-2	-1	0	0	0	-1
Cc1ccc(Nc2ccc(C(=O)O)cc2N)cc1	2	.	7	21	3	1.1*
CCC(=O)Nc1ccc(/C(C)=N\NC(=O)c2ccc(C)s2)cc1	1	1	8	54*	1	-1
Cc1nnc(N2CCOCC2)c2nn(-c3ccccc3)c(C)c12	-1	1	-1	-2	-1	-2
SMILES	hcDAF-12 act	DAX1 inh-1	hgDAF-12 ag	AHR activator	DAX1 inh-2	ssDAF12 agonist
COc1ccc(Cl)cc1N1C(=O)C2CCCN2C1c1ccc(F)cc1 (configuration not stated)	1	4.5*	4	8	0	-1
c1ccc(-c2ccc3ncccc3n2)cc1	2	.	8	.	3.7*	0
CCOC(=O)C1CCCN(C(=O)c2ccc3oc(Cc4ccccc4)nc3c2)C1 (configuration not stated)	3	2	11*	3	3	0
CC(=O)Oc1ccc(-c2csc(Nc3cccnc3)n2)cc1	0	-1	-2	6	0	-1
Nc1ccc(-c2nc3ccc(N)cc3[nH]2)cc1	-1	-1	-2	8	1	-2
COc1ccc(NC(=O)CN2C(=O)NC3(CCCCC3C)C2=O)cc1OC (configuration not stated)	0	0	-1	0	0	-1
c1ccc(-c2cc3c(ccc4nonc43)nn2)cc1	0	0	0	48*	1	0
C=CCOc1ccc(/C=N/NC(=O)c2cc3c(OC)cc(OC)cc3[nH]2)cc1	-3	-2	-1	68*	-1	-2
CCCc1cc(Nc2ccccc2OCC)n2ncnc2n1	-1	0	0	2	-1	-1
O=C(O)c1ccccc1N/N=C/c1cc(Br)cc(Br)c1O	2	5.6*	7	49*	4	-1
COc1ccc(CC/C(C)=N\NC(N)=O)cc1	0	0	1	8	0	-2
CCC(C(=O)NC(C)(C)C)N(C(=O)Cn1nnc(-c2ccccc2F)n1)c1cccc2c1CCCC2 (configuration not stated)	0	4.3*	-2	7	1	-1
COc1ccc(Cl)c2c1[nH]c1nc(SCc3cccnc3)nnc12	-2	0	-3	32	0	-1
COC(=O)c1sc(-c2ccccc2)cc1NC(=O)C1CC1	0	1	-2	15	-1	0
COc1cc(OC)cc(C2=Cc3ccccc3C(CC(=O)c3ccco3)N2c2ccc(-c3cncnc3)cc2)c1 (configuration not stated)	0	.	0	.	-2	-2
O=C(Nc1ccc(F)cc1)c1cccnn1	2	0	2	51*	0	-1
Cc1ccc(/C=C/C(=O)Nc2nc3ccccc3[nH]2)cc1	5.8*	2	9	13	2	1
O=C(Nc1ccncc1)c1cccc(S(=O)(=O)N2CCCC2)c1	-2	-1	-4	4	-5	-1

High-throughput results deposited in PubChem by The Scripps Research Institute Molecular Screening Center.
